Source: PubChem BioAssay
KLF5 inh: kruppel-like factor 5 inhibition | DLD-1 KLF5 promoter-luciferase reporter, luminescence | inhibition, % at 5 µM | 290,000 compounds, 0.23% hits;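 active means inhibition above a per-plate limit of that plate's mean compound inhibition plus 3 SD, cut at about 60% in these data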;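 further: 0% = DMSO wells and 100% = LY294002 at 200 µM; higher means less KLF5 promoter-driven luciferase light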
BaF3 parental: reduces parental Ba/F3 cell viability, JAK2V617F counter-screen | CellTiter-Glo ATP luminescence | inhibition, % at 5.6 µM | 220,000 compounds, 1.1% hits;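 active means inhibition above a per-campaign cutoff, the mean inhibition of all tested compounds plus 3 SD, cut at about 27% in these data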;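 further: 0% = DMSO wells and 100% = JAK Inhibitor I control wells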
APP 5UTR inh: APP translation inhibition; 190,000 compounds, 0.82% hits; inhibition, % at 2 µM; AID 1285; SH-SY5Y APP 5'UTR-luciferase reporter, luminescence;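 active means inhibition above a set limit, derived from the sample mean plus 3 SD, cut at about 45% in these data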
IEC-6 tox-1: counter-screen for KLF5 inhibitors: cytotoxicity in IEC-6 cells | IEC-6 cytotoxicity, luminescence viability | inhibition, % at 5 µM | 290,000 compounds, 0.78% hits;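 further: 0% = plate median of test compound wells and 100% = cytotoxic reference compound wells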
Ba/F3 V617F tox: loss of viability in JAK2V617F-driven Ba/F3 cells; Ba/F3 EpoR-JAK2V617F viability, ATP luminescence; inhibition, % at 5.6 µM; 220,000 compounds, 1.1% hits;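 active means inhibition above the campaign mean plus 3 SD over all tested compounds, cut at about 24% in these data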;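 further: cytokine-independent growth of Ba/F3 cells driven by EpoR plus mutant JAK2; 0% = DMSO-treated cells and 100% = JAK inhibitor I control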
KLF5 inh confirm: KLF5 inhibition, confirmation assay; 610 compounds, 79% hits; DLD-1 KLF5 promoter firefly luciferase reporter, luminescence; AID 1834; shares compounds with KLF5 inh; inhibition, % at 4 µM;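 active means inhibition above a set limit taken from the earlier primary screen, cut at about 63% in these data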;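 further: 0% = DMSO wells and 100% = LY294002 at 200 µM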
IEC-6 tox-2: kills rat IEC-6 cells in KLF5 counter-screen; inhibition, % at 4 µM; shares compounds with KLF5 inh; 610 compounds, 56% hits; IEC-6 rat intestinal cells, viability luminescence; AID 1905; in the data active means inhibition above about 23%;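 further: cells exposed to compounds for 48 hours before viability read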
IEC-6 tox confirm: IEC-6 cytotoxicity, confirmation assay; shares compounds with IEC-6 tox-1; IEC-6 rat intestinal epithelial viability, luminescence; inhibition, % at 5 µM; 1,900 compounds, 63% hits;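 further: 0% = vehicle and 100% = reference cytotoxic drug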
* hit, by the source's call. Shown are actives, neighbours in structure and some others; about 1.9% of the full set was active somewhere. Unless noted, no stated cut-off is given here; in the data, active means inhibition above about 22%; inactive means the rest.

How did COc1cc(C2=NOC(C(=O)NCc3ccc(F)cc3)C2)cc(OC)c1OC (centres undefined) do in these assays?
KLF5 inh: 73.1*; BaF3 parental: 78.2*; APP 5UTR inh: 94.6*; IEC-6 tox-1: 85.9*; Ba/F3 V617F tox: 78.5*; KLF5 inh confirm: 84.7*; IEC-6 tox-2: 64.7*; IEC-6 tox confirm: 55.1*

How did O=C(Nc1cccc(-c2nnc(-c3ccccc3)o2)c1)c1ccc(Br)o1 do in these assays?
KLF5 inh: -33.7; BaF3 parental: 6.8; APP 5UTR inh: -19.7; IEC-6 tox-1: 2.4; Ba/F3 V617F tox: 2.0

How did Cc1ccc(SCCNC(=O)c2ccc(C)c(S(=O)(=O)Nc3ccccc3C)c2)cc1 do in these assays?
KLF5 inh: -13.8; BaF3 parental: 3.1; APP 5UTR inh: 6.9; IEC-6 tox-1: -6.4; Ba/F3 V617F tox: -0.6

What do the screens show for `CCN1/C(=C/c2ccc3cc(C)ccc3[n+]2CC)Sc2cc(C)ccc21`?
KLF5 inh: 16.9; BaF3 parental: 84.8*; APP 5UTR inh: 63.1*; IEC-6 tox-1: 34.8*; Ba/F3 V617F tox: 99.3*; IEC-6 tox confirm: 33.9*

What do the screens show for `CCC1=Nc2cc(C(=O)NCCCOC(C)C)ccc2Sc2ccccc21`?
KLF5 inh: -3.0; BaF3 parental: 4.8; APP 5UTR inh: 15.2; IEC-6 tox-1: 0.6; Ba/F3 V617F tox: -2.4

What do the screens show for `Cc1ccccc1-c1cc2c(nn1)-c1ccccc1C2=O`?
KLF5 inh: 102.1*; BaF3 parental: 87.9*; APP 5UTR inh: -16.7; IEC-6 tox-1: 102.2*; Ba/F3 V617F tox: 91.2*; KLF5 inh confirm: -79.8; IEC-6 tox-2: 12.8; IEC-6 tox confirm: 41.1*

How did C=C(Cl)COc1ccc2c(C)cc(=O)oc2c1 do in these assays?
KLF5 inh: -27.4; BaF3 parental: 10.9; APP 5UTR inh: 1.6; IEC-6 tox-1: 3.5; Ba/F3 V617F tox: 3.8

What do the screens show for `Cc1nc(N)nc(N)c1/C=C/C(C)(C)c1ccc(Cl)cc1`?
KLF5 inh: 82.8*; BaF3 parental: 103.1*; APP 5UTR inh: 69.9*; IEC-6 tox-1: 85.6*; Ba/F3 V617F tox: 98.4*; KLF5 inh confirm: 84.4*; IEC-6 tox-2: 76.2*; IEC-6 tox confirm: 76.7*

How did Cc1ccc(S(=O)(=O)N(C)C)cc1NC(=O)COC(=O)/C=C/c1ccc2c(c1)OCO2 do in these assays?
KLF5 inh: -14.1; BaF3 parental: 2.4; APP 5UTR inh: -1.7; IEC-6 tox-1: -1.2; Ba/F3 V617F tox: -3.1

What do the screens show for `Cc1ccc(S(=O)(=O)Oc2ccccc2/C=N/NC(N)=S)cc1`?
KLF5 inh: 65.2*; BaF3 parental: 71.5*; APP 5UTR inh: 91.0*; IEC-6 tox-1: 58.2*; Ba/F3 V617F tox: 81.7*; KLF5 inh confirm: 73.0*; IEC-6 tox-2: 57.1*; IEC-6 tox confirm: -1.1

How did CC(=O)Oc1ccc(C(=O)O)cc1OC(C)=O do in these assays?
KLF5 inh: 5.1; BaF3 parental: -2.4; APP 5UTR inh: 4.1; IEC-6 tox-1: -4.7; Ba/F3 V617F tox: -3.5

What do the screens show for `N#CC1=C2SCN(c3ccccc3)CN2C(=O)CC1c1cccs1` (centres undefined)?
KLF5 inh: -0.2; BaF3 parental: 1.3; APP 5UTR inh: 15.8; IEC-6 tox-1: 2.1; Ba/F3 V617F tox: -0.3

What do the screens show for `COCCCNc1nnc(Cc2ccc(Cl)cc2)c(=O)[nH]1`?
KLF5 inh: 62.2*; IEC-6 tox-1: 82.0*; KLF5 inh confirm: 80.4*; IEC-6 tox-2: 38.4*; IEC-6 tox confirm: 59.9*

How did Cc1ccc(NC(=O)c2ccc(CNc3c(N4CCC(C)CC4)c(=O)c3=O)cc2)cc1 do in these assays?
KLF5 inh: -16.1; BaF3 parental: 0.5; IEC-6 tox-1: -0.8; Ba/F3 V617F tox: 1.1

What do the screens show for `COc1cccc(/C=N/NC(=O)c2c(C)nc3ccc(Cl)cn23)c1O`?
KLF5 inh: 92.5*; IEC-6 tox-1: 83.0*; KLF5 inh confirm: 87.7*; IEC-6 tox-2: 62.5*; IEC-6 tox confirm: 47.3*

How did Cc1ccc(C23CC4CC(CC(C(=O)N5CCN(C)CC5)(C4)C2)C3)cc1 do in these assays?
KLF5 inh: -24.2; BaF3 parental: -2.1; IEC-6 tox-1: -6.7; Ba/F3 V617F tox: -0.3

What do the screens show for `COc1ccc(Nc2nc(N)c([N+](=O)[O-])c(N3CCOCC3)n2)cc1`?
KLF5 inh: -18.7; BaF3 parental: -0.3; IEC-6 tox-1: -3.1; Ba/F3 V617F tox: -0.7

What do the screens show for `CC(=O)Nc1ccc2c(c1)C(=O)c1ccccc1C2=O`?
KLF5 inh: -152.1; BaF3 parental: 10.6; APP 5UTR inh: -185.8; IEC-6 tox-1: 1.7; Ba/F3 V617F tox: 3.1

What do the screens show for `CCOc1ccccc1C1CC(=O)Nc2cc3c(cc21)OCO3` (centres undefined)?
KLF5 inh: 74.5*; BaF3 parental: 74.6*; APP 5UTR inh: 90.3*; IEC-6 tox-1: 83.0*; Ba/F3 V617F tox: 78.9*; KLF5 inh confirm: 90.9*; IEC-6 tox-2: 65.4*; IEC-6 tox confirm: 56.6*

How did Cc1nn(Cc2noc(C(=O)NC3CCC(C)CC3)n2)c(C)c1Br (centres undefined) do in these assays?
KLF5 inh: -16.0; IEC-6 tox-1: 35.2*; IEC-6 tox confirm: 23.8*

Results for COc1cc2c(c(OC)c1OC)-c1ccc(N(C)CC(OC)OC)c(=O)cc1[C@@H](NC(C)=O)CC2 ?
KLF5 inh: 86.0*; IEC-6 tox-1: 92.4*; KLF5 inh confirm: 86.2*; IEC-6 tox-2: 61.0*; IEC-6 tox confirm: 66.3*

What do the screens show for `COc1cc([C@@H]2c3cc4c(cc3[C@H](O)[C@H]3COC(=O)[C@H]23)OCO4)cc(OC)c1OC`?
KLF5 inh: 83.7*; BaF3 parental: 93.0*; APP 5UTR inh: 94.4*; Ba/F3 V617F tox: 96.8*; KLF5 inh confirm: 92.3*

Results for CCN1/C(=C/c2ccc3ccccc3[n+]2CC)C=Cc2ccccc21 ?
KLF5 inh: 66.0*; BaF3 parental: 91.8*; APP 5UTR inh: 33.0; IEC-6 tox-1: 47.9*; Ba/F3 V617F tox: 99.3*; KLF5 inh confirm: 103.0*; IEC-6 tox-2: 57.7*

How did COc1cc(SC)ccc1C(=O)Nc1nc2ccccc2[nH]1 do in these assays?
KLF5 inh: 99.7*; IEC-6 tox-1: 77.1*; KLF5 inh confirm: 97.5*; IEC-6 tox-2: 43.9*; IEC-6 tox confirm: 58.7*

Results for Cc1ccc(CNC(=O)Cc2ccc(-n3cccc3)cc2)cc1 ?
KLF5 inh: -18.2; BaF3 parental: 7.6; APP 5UTR inh: 24.8; IEC-6 tox-1: 3.1; Ba/F3 V617F tox: 4.3

Results for Cc1ccc2[nH]c(C(=O)N/N=C/c3ccccc3O)c(C)c2c1 ?
KLF5 inh: 71.5*; IEC-6 tox-1: 97.9*; KLF5 inh confirm: 69.5*; IEC-6 tox-2: 17.1; IEC-6 tox confirm: 53.7*

How did N#CC1=C2SCC(O)(c3ccccc3)N2C(=O)CC1c1cccs1 (centres undefined) do in these assays?
KLF5 inh: 72.1*; BaF3 parental: 75.2*; APP 5UTR inh: 90.8*; IEC-6 tox-1: 82.4*; Ba/F3 V617F tox: 74.4*; KLF5 inh confirm: 74.4*; IEC-6 tox-2: 62.2*; IEC-6 tox confirm: 55.5*

What do the screens show for `COc1cc2c(c(OC)c1OC)-c1ccc(OC)c(=O)cc1[C@@H](NC(C)=O)CC2`?
KLF5 inh: 79.2*; IEC-6 tox-1: 95.5*; KLF5 inh confirm: 87.5*; IEC-6 tox-2: 81.1*; IEC-6 tox confirm: 83.1*

Results for O=S(=O)(NCc1ccc(F)cc1)c1ccc(-c2cnc(C3CC3)o2)cc1 ?
KLF5 inh: -24.7; IEC-6 tox-1: 5.0
